SMILES strings stand for the structures. This is part of a sample that, as a whole, favours compounds with a hit. Of some 83,000 tested, about 20% had one in any assay.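 Method: cells in 96-well plates; compound added at one concentration; 48 h incubation; percent growth measured; values under 10 scored active.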 A number with no mark means an inactive call. Calls of active or inactive are those of the source.

Among the test systems are NCI-H23 lung; NCI-H322M lung; HOP-62 NSCLC; NCI-H460 lung; HOP-92 NSCLC; NCI-H522 lung; A549/ATCC NSCLC; 786-0 renal; COLO 205 colon; DU-145 prostate; K-562 leukemia; MALME-3M melanoma; MDA-MB-231 breast; RXF 393 renal; SF-268 CNS; SF-295 CNS; SF-539 CNS; UACC-257 melanoma; M14 melanoma; HCT-15 colon.
What all share (assay): NCI-60 one-dose screen, 48 h (100 = growth as untreated, 0 = no growth, -100 = all killed)
Holding throughout (conditions): 10 µM unless noted

On to `CCOC(=O)c1ccc2[nH]c(-c3ccccc3)cc(=O)c2c1`, for which the growth is 99.7% in the experiment on NCI-H23 lung; 98.2% with NCI-H322M lung; 106% with HOP-62 NSCLC; 101% with NCI-H460 lung; 92.5% with HOP-92 NSCLC; 101% in the experiment on NCI-H522 lung. Further, the growth is 95.7% with A549/ATCC NSCLC; 104% with 786-0 renal; 109% in the experiment with COLO 205 colon; 103% in the experiment on DU-145 prostate; 97.2% in the experiment with K-562 leukemia; 104% in the experiment on MALME-3M melanoma. The growth in the experiment on MDA-MB-231 breast was 94.5%; with RXF 393 renal, 103%; with SF-268 CNS, 103%; with SF-295 CNS, 106%; with SF-539 CNS, 97.2%; in the experiment on UACC-257 melanoma it was 98.7%. In addition, the growth in the experiment on M14 melanoma was 98.9%; in the experiment with HCT-15 colon, 92.8%.
With `CC[C@]1(O)C[C@@H]2CN(CCc3c([nH]c4ccccc34)[C@@](C(=O)OC)(c3cc4c(cc3OC)N(C)[C@H]3[C@@](O)(C(=O)OC)[C@H](OC(=O)CCCBr)[C@]5(CC)C=CCN6CC[C@]43[C@@H]65)C2)C1`, the growth is 33.1% with NCI-H23 lung; 38.7% in the experiment with NCI-H322M lung; 29.2% in the experiment with HOP-62 NSCLC; 5.85% (active) in the experiment with NCI-H460 lung; -0.264% (active) in the experiment with HOP-92 NSCLC; -27% (active) with NCI-H522 lung. Further, the growth is 15.2% in the experiment on A549/ATCC NSCLC; 10.4% with 786-0 renal; -53.2% (active) with COLO 205 colon; 5.82% (active) with DU-145 prostate; 8.93% (active) in the experiment on K-562 leukemia; 39.4% in the experiment with MALME-3M melanoma. Further, the growth in the experiment with MDA-MB-231 breast is -16.5% (active); with RXF 393 renal it was 34.2%; in the experiment on SF-268 CNS it was 21.2%; in the experiment on SF-295 CNS, 8.8% (active); in the experiment on SF-539 CNS it was -10.4% (active); in the experiment on UACC-257 melanoma it was 62%. Further, the growth in the experiment with M14 melanoma was -11% (active); in the experiment with HCT-15 colon, 10.5%.
Take `CC[C@@H](C)[C@H](NC(=O)Cn1cc(CNC(=O)[C@@H](NC(=O)OCc2ccccc2)C(C)C)nn1)C(=O)O`: the growth was 101% with NCI-H23 lung; 108% in the experiment with NCI-H322M lung; 114% with HOP-62 NSCLC; 110% in the experiment on NCI-H460 lung; 102% in the experiment on HOP-92 NSCLC; 101% in the experiment on NCI-H522 lung. In addition, the growth is 101% in the experiment on A549/ATCC NSCLC; 106% with 786-0 renal; 124% with COLO 205 colon; 114% with DU-145 prostate; 104% in the experiment on K-562 leukemia; 105% with MALME-3M melanoma. The growth in the experiment with MDA-MB-231 breast is 99.4%; in the experiment on RXF 393 renal, 104%; in the experiment with SF-268 CNS it was 114%; with SF-295 CNS, 94.1%; in the experiment with SF-539 CNS, 105%; with UACC-257 melanoma it was 101%. Moreover, the growth was 107% in the experiment with M14 melanoma and 111% in the experiment with HCT-15 colon.
Regarding `NC1(N2SC(S)=C3CCCC=C32)CCCCC1`, the growth is 105% with NCI-H23 lung; 99.8% in the experiment with NCI-H322M lung; 101% in the experiment on HOP-62 NSCLC; 107% in the experiment on NCI-H460 lung; 96.6% with HOP-92 NSCLC; 81.9% with NCI-H522 lung. Also, the growth in the experiment on A549/ATCC NSCLC was 100%; in the experiment on 786-0 renal it was 106%; with COLO 205 colon, 107%; with DU-145 prostate, 98.3%; in the experiment on K-562 leukemia, 84.9%; in the experiment on MALME-3M melanoma, 102%. The growth with MDA-MB-231 breast is 107%; in the experiment with RXF 393 renal it was 129%; in the experiment with SF-268 CNS, 96.3%; in the experiment on SF-295 CNS, 115%; in the experiment on SF-539 CNS it was 104%; in the experiment with UACC-257 melanoma, 99.8%. Besides, the growth is 101% in the experiment with M14 melanoma and 108% in the experiment with HCT-15 colon.
On to `COc1cccc2cc(N(C)c3nc(C)nc4ccsc34)ccc12`, for which the growth in the experiment on NCI-H23 lung is 22.3%; in the experiment on NCI-H322M lung it was 49.8%; in the experiment on HOP-62 NSCLC, 17.1%; in the experiment with NCI-H460 lung it was 1.59% (active); with HOP-92 NSCLC it was 8.89% (active); in the experiment with NCI-H522 lung it was -15.2% (active). For the same compound, the growth is 7.7% (active) with A549/ATCC NSCLC; 20.5% in the experiment on 786-0 renal; -56.9% (active) in the experiment with COLO 205 colon; -4.03% (active) in the experiment with DU-145 prostate; 5.29% (active) in the experiment with K-562 leukemia; 52.5% with MALME-3M melanoma. Moreover, the growth in the experiment with MDA-MB-231 breast was 28.9%; in the experiment with RXF 393 renal, 40%; with SF-268 CNS, 21.7%; in the experiment on SF-295 CNS it was 3.17% (active); in the experiment on SF-539 CNS, -15.5% (active); in the experiment with UACC-257 melanoma it was 37.7%. Moreover, the growth in the experiment on M14 melanoma is 9.85% (active); in the experiment on HCT-15 colon, 0.625% (active).
Take `O=C(NC1CCN(Cc2ccccc2)CC1)c1cc2nc(-c3ccc(Cl)s3)cc(C(F)(F)F)n2n1`: the growth in the experiment with NCI-H23 lung is 90.8%; with NCI-H322M lung, 113%; in the experiment on HOP-62 NSCLC it was 70.7%; in the experiment with NCI-H460 lung, 26.6%; in the experiment on HOP-92 NSCLC, 51.9%; in the experiment with NCI-H522 lung, -31.9% (active). Further, the growth in the experiment on A549/ATCC NSCLC was 81.9%; in the experiment on 786-0 renal it was 102%; in the experiment with COLO 205 colon it was -48.6% (active); in the experiment with DU-145 prostate it was 83.3%; with K-562 leukemia it was 5.49% (active); with MALME-3M melanoma, -84.1% (active). For the same compound, the growth was 57.1% in the experiment on MDA-MB-231 breast; 94.8% in the experiment on RXF 393 renal; 66.7% with SF-268 CNS; -68.6% (active) in the experiment on SF-295 CNS; 2.96% (active) with SF-539 CNS; -65.5% (active) with UACC-257 melanoma. The growth was 48.7% in the experiment on M14 melanoma and 94.7% in the experiment on HCT-15 colon.
Regarding `CCOC(=O)C1=C(C)c2ccc(OC)c(OC)c2C1`, the growth with NCI-H23 lung is 91.8%; in the experiment with NCI-H322M lung it was 99.2%; with HOP-62 NSCLC, 88.5%; with NCI-H460 lung, 118%; in the experiment on HOP-92 NSCLC it was 79.2%; in the experiment with NCI-H522 lung, 78.6%. For the same compound, the growth with A549/ATCC NSCLC is 87%; in the experiment on 786-0 renal, 81.4%; with COLO 205 colon, 113%; in the experiment on DU-145 prostate, 115%; in the experiment with K-562 leukemia it was 102%; in the experiment on MALME-3M melanoma it was 123%. The growth was 117% with MDA-MB-231 breast; 93.8% in the experiment with RXF 393 renal; 108% in the experiment on SF-268 CNS; 99.5% in the experiment on SF-295 CNS; 91.9% in the experiment with SF-539 CNS; 98.4% in the experiment with UACC-257 melanoma. For the same compound, the growth in the experiment on M14 melanoma was 126%; with HCT-15 colon, 97.3%.
